Measured values: the supplement of paper PMC9433436
± gives the standard deviation of the averaged measurements. The full ranking holds about 4,100 sequences; the median of “relative kcat/Km (krel) vs genomic leader AAAGAU” is about 1.7, and the highest 2% start at about 6.5. This is one part of a sample in which the highest values are shown more often than they occur.

Biological target: T1, E. coli RNase P holoenzyme (M1 P RNA + rnpA protein) (UniProt P0A7Y8)
T1 sequence: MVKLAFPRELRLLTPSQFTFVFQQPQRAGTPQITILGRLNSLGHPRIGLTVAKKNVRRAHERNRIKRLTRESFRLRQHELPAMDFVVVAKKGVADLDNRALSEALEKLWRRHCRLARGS
Assay: relative kcat/Km (krel) vs genomic leader AAAGAU (relative (reference leader = 1)); higher = faster RNase P cleavage
Method: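 HTS-Kin: a pool of ptRNA-Met (21C construct) with all 4096 combinations of 5' leader nucleotides N(-6) to N(-1) was processed in vitro by E. coli RNase P (P RNA + rnpA/C5 protein) under multiple-turnover conditions at 37 C, pH 8, 17.5 mM MgCl2. Residual substrate was Illumina-sequenced at several fractions reacted, and relative kcat/Km (krel) was computed by internal competition kinetics, calibrated to the genomic leader (AAAGAU = 1). The listed hexamer is the varied N(-6)..N(-1) leader (DNA letters), and it sits between a fixed 5' stem-loop flank (GCAUGCACGAAAGUGCGUGCUAUGAA) and the mature tRNA-Met starting GGCUACGUAGCUCAGUUGG. Two technical replicates are averaged.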

[1] = fraction of substrate reacted: ~9-10% (9.79% repeat 1, 9.1% repeat 2)
[2] = fraction of substrate reacted: ~13-16% (15.68% repeat 1, 13.17% repeat 2)
[3] = fraction of substrate reacted: ~26-29% (28.66% repeat 1, 26.4% repeat 2)

Sequence	relative kcat/Km [1]	relative kcat/Km [2]	relative kcat/Km [3]
GTCGAA	4.23 ± 1.8	5.6 ± 0.65	8.71 ± 2.8
AAGCAT	2.34 ± 0.52	2.87 ± 1	3.28 ± 1.9
ACCCGC	3.03 ± 1.8	3.51 ± 0.3	4.87 ± 1.5
CTTGTG			0.748 ± 0.26
CTTCAT	4.07 ± 1.5	4.78 ± 0.63	6.67 ± 2.6
TACAAT	2.84 ± 0.75	4.74 ± 0.94	7.14 ± 3.4
CCCGCA	3.38 ± 0.43	3.43 ± 1.2	4.58 ± 1.4
GAGTTT	1.6 ± 0.65	1.28 ± 0.17	2.05 ± 0.46
TCCAAT	3.48 ± 2.1	4.14 ± 0.76	6.63 ± 2.2
AGGCTC			0.722 ± 0.43
AGAAAC	3.18 ± 0.43	2.7 ± 0.75	3.84 ± 1.5
GACGCT	2.24 ± 0.19	2.17 ± 0.8	3.11 ± 1.4
GTCACG		1.84 ± 0.86	3.97 ± 0.54
GCGTCC	1.32 ± 0.099	1.73 ± 0.52	2.64 ± 0.41
GTATAA	3.41 ± 1.2	4.18 ± 0.35	5.6 ± 2
GATGAG			0.577 ± 0.44
TGCGGT			2.25 ± 1.2
TACAAG	1.6 ± 0.23	2.38 ± 0.42	4.49 ± 1.9
ACCTAT	3.74 ± 1.7	4.66 ± 0.24	6.39 ± 2.5
TGGACT	1.76 ± 0.67	0.899 ± 0.057	0.76 ± 0.046
TGCCAC	2.55 ± 1.6	3.121 ± 0.026	4.36 ± 1.6
TGTTAT	3.17 ± 1.4	4.69 ± 0.22	6.81 ± 2.8
TCTACA	1.43 ± 0.68	1.87 ± 0.44	2.46 ± 1.1
GGGTAA	1.51 ± 0.8	1.31 ± 0.21	1.46 ± 0.55
GGCAAC	2.31 ± 1.6	2.29 ± 0.56	3.36 ± 0.68
CCAGAC	2.22 ± 0.29	2.1 ± 1.1	3.22 ± 0.77

Sequence	relative kcat/Km [1]	relative kcat/Km [2]	relative kcat/Km [3]
ATCGAT	1.99 ± 0.67	3 ± 0.7	3.36 ± 1.2
GTCAAT	3.17 ± 0.8	4.56 ± 1.9	7.14 ± 3.8
GACGGA		1.21 ± 1.1	0.922 ± 0.64
TTCGGA			1.79 ± 1
TTTCAG	2.51 ± 2.3	1.83 ± 0.22	3.23 ± 0.79
AGTCGA	2.68 ± 0.35	3.65 ± 1.2	5.59 ± 2
AGTCGG		0.482 ± 0.36	1.03 ± 0.14
TCGTCT	3 ± 0.94	2.99 ± 1.4	4.35 ± 1.2
TAGGGA	0.803 ± 0.65		
TTTTGG	0.508 ± 0.012		0.844 ± 0.31
TAAAGA	1.01 ± 0.34	1.61 ± 0.79	3.01 ± 1.7
CAATAT	3.27 ± 0.33	4.46 ± 0.96	6.37 ± 3
CACTAC	4.63 ± 0.25	6.82 ± 2.5	8.23 ± 3.5
GTACGC	2 ± 0.098	2.7 ± 0.46	3.72 ± 1.3
GTCTGC	3.58 ± 1.3	4.94 ± 1.2	7.11 ± 3.3
GGTCAA	0.981 ± 0.11	1.45 ± 0.14	1.83 ± 1.1
ATGAAG	0.588 ± 0.19	0.919 ± 0.16	1.85 ± 0.42
ATCTAT	3.93 ± 1.4	5.38 ± 1	7.98 ± 3.7
GACCAT	3.62 ± 2.1	3.91 ± 0.13	5.96 ± 1.9
CCTCTG			1.47 ± 0.38
TGTGAA	2.72 ± 0.39	2.92 ± 0.98	3.58 ± 1.9
TCCCGC	4.31 ± 2.6	5.2 ± 0.32	7.32 ± 3.2
TCATAT	4.21 ± 1.4	5.49 ± 1	8.18 ± 3.4
CGATAC	3.25 ± 1.4	4.04 ± 1	5.79 ± 2.4
GACCAA	1.8 ± 0.3	3.47 ± 1.1	4.86 ± 1.5
TCCAAG	2.34 ± 1.2	1.77 ± 1.2	4.8 ± 1.6

Sequence	relative kcat/Km [1]	relative kcat/Km [2]	relative kcat/Km [3]
ATCGAA	3.16 ± 0.35	5.71 ± 1.4	8.19 ± 3.6
CGCGGA	1.5 ± 1.2	1.39 ± 0.29	1.41 ± 0.58
TATGCC	2.71 ± 0.41	1.72 ± 0.22	2.97 ± 1.5
AATTAG		1.34 ± 0.23	3.09 ± 1.5
CCCGAG	1.48 ± 0.82	0.888 ± 0.25	3.16 ± 0.072
TGTCAA	3.03 ± 1.6	3.56 ± 0.18	5.75 ± 2.1
CCCTGT			1.59 ± 0.87
TTCTAT	5.38 ± 0.96	7.59 ± 1.6	10.5 ± 4.7
TACTGT	0.799 ± 0.45	1.56 ± 1.4	1.19 ± 0.64
TACGTT	1.82 ± 0.88	1.95 ± 0.067	2.61 ± 1
GGCACT	1.99 ± 1.6	1.75 ± 0.28	2.89 ± 1.2
TTCTTG	1.95 ± 1.7	1.96 ± 0.17	4 ± 1.1
ATGTAC	3.03 ± 0.37	3.81 ± 0.94	5.39 ± 2.7
CTGCCA	1.58 ± 1	0.692 ± 0.67	1.19 ± 0.3
TTCTGG	0.949 ± 0.38	0.819 ± 0.094	1.66 ± 0.46
GGCGTC	2.13 ± 1.2	1.48 ± 0.093	1.36 ± 0.024
GGGATA		0.415 ± 0.34	
GACAGA	3.09 ± 0.71	4.59 ± 1.2	6.53 ± 2.4
GATAAC	2.1 ± 0.44	2.81 ± 0.13	3.66 ± 1
CACTCC	3.12 ± 2.1	3.9 ± 0.2	5.21 ± 1.3
TGCTAC	2.42 ± 1.5	2.16 ± 0.89	4.62 ± 2.6
CAGAGG			0.599 ± 0.16
AATTTG			0.989 ± 0.62
TGATAC	2.83 ± 0.46	3.97 ± 0.42	5.76 ± 2.1
TCCTTA	3.84 ± 1.5	4.61 ± 0.54	6.32 ± 2.4
ACATAC	3.09 ± 1.3	3.78 ± 0.48	6.1 ± 2.7

Sequence	relative kcat/Km [1]	relative kcat/Km [2]	relative kcat/Km [3]
TTCTCT	4.43 ± 1.1	6.17 ± 1.4	8.57 ± 3.4
ATTTTT	2.48 ± 0.92	2.63 ± 0.22	3.89 ± 1.3
AGAACC	1.66 ± 1.1	1.82 ± 0.43	1.82 ± 0.17
TCACGC	2.24 ± 0.65	3 ± 0.93	4.05 ± 1.5
TGATGT		1.13 ± 1.1	1.37 ± 0.91
CATTTC	2.59 ± 0.64	2.31 ± 0.88	4.06 ± 1.9
GTTCAC	3.88 ± 0.89	4.82 ± 0.92	6.76 ± 2.6
CAGGGA		0.949 ± 0.58	1.06 ± 1
AGAAAG	1.38 ± 1.3	1.14 ± 0.7	2.2 ± 0.47
TACCGC	3.15 ± 1.3	4.16 ± 0.76	6.03 ± 2.5
GCTTAT	2.2 ± 0.24	3.15 ± 0.31	4.62 ± 1.7
CACTGT	1.07 ± 0.037	0.947 ± 0.35	1.51 ± 1.1
CACCAC	3.5 ± 0.91	3.81 ± 1.5	5.55 ± 2.2
ATTGAA	2.28 ± 0.51	2.44 ± 0.32	3.48 ± 1.1
TTCGTG		0.287 ± 0.27	2.01 ± 0.17
CTCCAA	4.23 ± 2.1	4.62 ± 0.048	6.98 ± 2.8
CAAAGG	0.345 ± 0.3		
GTTTAG		1.86 ± 0.39	3.84 ± 1.2
CGTTTA	2.35 ± 0.28	3.11 ± 0.48	4.14 ± 1.4
ACGTTG			1.56 ± 0.44
TCCCTA	3.22 ± 1.7	3.63 ± 0.34	4.34 ± 1.6
TTCCTT	4.47 ± 1.3	5.24 ± 1.1	7.59 ± 3.1
AACGAC	3.67 ± 0.53	4.57 ± 1.6	5.98 ± 2.1
